Measured values: PubChem BioAssay AID504462 (Sanford-Burnham Center for Chemical Genomics, 2011)
Screen size: about 340,000 compounds; about 1,700 (0.5%) were called active. Rule as the data show it: active = inhibition above about 40%; inactive = the rest. This excerpt belongs to a sample that is enriched for actives.

biological target: Cysteine protease ATG4B (Homo sapiens) (UniProt Q9Y4P1); assay: ATG4B protease inhibitors, primary screen, biochemical, fluorescence, uHTS (AID 504462); details: ATG4B cleavage of LC3-PLA2, NBD-HPC fluorescence, 1 h; at 8.33 µM; stronger effect = higher value
Sequence (Q9Y4P1 whole entry, looked up): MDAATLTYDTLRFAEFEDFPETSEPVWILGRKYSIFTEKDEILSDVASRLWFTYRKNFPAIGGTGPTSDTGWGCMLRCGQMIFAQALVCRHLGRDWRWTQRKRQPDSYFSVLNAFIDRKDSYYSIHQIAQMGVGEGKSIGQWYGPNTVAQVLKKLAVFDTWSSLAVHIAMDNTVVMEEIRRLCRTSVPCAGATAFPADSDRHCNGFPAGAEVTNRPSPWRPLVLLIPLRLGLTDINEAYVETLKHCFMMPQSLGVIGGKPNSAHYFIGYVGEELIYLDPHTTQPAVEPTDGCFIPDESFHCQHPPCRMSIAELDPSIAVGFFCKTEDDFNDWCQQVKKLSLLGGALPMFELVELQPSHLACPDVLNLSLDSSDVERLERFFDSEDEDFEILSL

Compound	inhibition
CCn1c2ccccc2c2cc(CC(N)=O)ccc21	25% (inactive)
COc1cccc(-c2coc3cc4oc(=O)c(CC(=O)O)c(C)c4cc23)c1	2.29% (inactive)
Cc1ccc(N=C2NC(=O)/C(=C/C=C/c3ccco3)S2)cc1C	47.9% (active)
OC(CNCc1ccc(Cl)c(Cl)c1)c1ccccc1 (stereo unspecified)	40% (inactive)
CCCCN(C(=O)CSCC(=O)Nc1ccc(OC)cc1)c1c(N)n(CCC)c(=O)[nH]c1=O	-1.8% (inactive)
CC(C)CNc1ncnc2c1cnn2Cc1ccc(Cl)cc1	-1.96% (inactive)
CCCCn1c(N)c(N(CCC(C)C)C(=O)CC2OC(=O)c3ccccc32)c(=O)[nH]c1=O (stereo unspecified)	-0.15% (inactive)
COC(=O)c1c(NC(=O)C2CC(C)=C(C)CC2C(=O)O)sc2c1CCCCC2 (stereo unspecified)	70.5% (active)
CCCCCc1c(C)nc(N2CCN(Cc3ccc4c(c3)OCO4)CC2)[nH]c1=O	-0.63% (inactive)
Cc1c(Cl)c([N+](=O)[O-])nn1CCCC(=O)NC(C)c1ccccc1 (stereo unspecified)	19.6% (inactive)
CCOC(=O)c1c(C)[nH]c2c1-c1ccccc1C(=O)C2=O	47% (active)
COc1ccc2c(c1)CCc1c(C(=O)N3CCCC3)noc1-2	-6.35% (inactive)
Cc1ccc(S(=O)(=O)N(C)CC(=O)NCC(c2ccc(F)cc2)N2CCOCC2)cc1 (stereo unspecified)	-5.42% (inactive)
S=C(NCc1ccc2c(c1)OCO2)NCc1ccco1	7% (inactive)
CCOC(=O)CCCNC(=O)COC(=O)c1cc(Br)c(Br)s1	-7.58% (inactive)
FC(F)(F)c1cccc(N/N=C/c2ccccc2)c1	-3.29% (inactive)
CCOC(=O)C1=C(C)c2ccccc2OC1(C)C(=O)OCC (stereo unspecified)	2.41% (inactive)
COC(=O)c1c(NC(=O)CSc2nncs2)sc2c1CCCCC2	-14.5% (inactive)
Fc1ccc2c(c1)C(c1cccnc1)=NNC(c1cccs1)=N2	-1.31% (inactive)
O=C1C(=O)N(CC2COc3ccccc3O2)c2ccccc21 (stereo unspecified)	72.1% (active)
Cc1cccc(C(=O)N2CCN(S(=O)(=O)N3CCCCC3)CC2)c1	0.43% (inactive)
COc1cc(OC)cc(C(=O)Nc2ccc(-c3nc4ccccc4o3)c(O)c2)c1	1% (inactive)
Cc1ccc(C)c(-n2cc(CN3CCN(C(=O)c4ncn[nH]4)CC3)c(-c3ccccc3)n2)c1	2.98% (inactive)
Cc1c(N=Nc2ccc(N(C)C)cc2)c(=O)n(-c2ccccc2)n1C	-2.28% (inactive)

Compound	inhibition
CCCc1nc2c(c(=O)c3ccccc3n2C)c(=O)n1C1CCCCCC1	41.3% (active)
CCSC(C)CC1C/C(=N/O)c2c(C)noc2C1 (stereo unspecified)	-1.06% (inactive)
CCOC(=O)c1c(-c2ccccc2)oc2cc(Br)c(O)cc12	-6.47% (inactive)
C#CCOc1ccc(/C=C2/C(=O)NN(c3ccccc3)C2=O)cc1OC	3.6% (inactive)
O=C1/C(=C/c2cccs2)CCc2ccccc21	15.7% (inactive)
COC(=O)[C@H](Cc1ccccc1)NC(=O)[C@@H]1C[C@H]1[C@@H](NC(=O)OCc1ccccc1)c1ccccc1	3.57% (inactive)
O=c1cc(C(F)(F)F)[nH]c(=O)n1C1CCCCC1	-7.77% (inactive)
O=C(Nc1cccc(Cl)c1N1CCOCC1)c1ccc2c(c1)OCCO2	33.9% (inactive)
CCn1c(Cc2ccc(OC)cc2)nnc1SCC(=O)Nc1ccc(N2CCOCC2)cc1	-5.02% (inactive)
CC(=O)c1cc(-c2ccccc2)n(CCC(=O)NC2CCCCCC2)c1C	-4.01% (inactive)
FC(F)(F)c1cccc(NC(=S)Nc2cccc(Cl)c2)c1	44.3% (active)
Cc1ncc(CC(=O)n2cc(C(=O)c3cc(Cl)ccc3O)cn2)s1	80% (active)
Cc1sc2nc(CC(N)=O)[nH]c(=O)c2c1-c1ccccc1	5.21% (inactive)
NC(=O)Cc1ccc2sc(-c3ccccc3)nc2c1	71.4% (active)
COc1ccc(Br)cc1/C=N/Nc1ccc(S(=O)(=O)Nc2ccccc2C(=O)O)cc1[N+](=O)[O-]	12.8% (inactive)
O=C1N=C(N2CCc3ccccc3C2)S/C1=C\c1ccc(O)cc1	67.7% (active)
CCOc1ccc2c(c1)C(c1ccc(C)cc1)=NNC(c1ccc(C)cc1)=N2	65.9% (active)
CC(=O)c1c(C)n(-c2ccc(N(C)C)cc2)c2ccc(OCC(N)=O)cc12	82.1% (active)
Cc1c(Cl)cccc1NC(=O)CC1SC(=NCC2CCCO2)NC1=O (stereo unspecified)	1.67% (inactive)
O=C(NCCc1ccco1)c1ccc(OCc2cn3ccccc3n2)cc1	-8.13% (inactive)
COc1ccccc1CCNC(=O)CSc1nnc2ccc(-c3cccnc3)nn12	0.74% (inactive)
O=C(NCCCO)/C(=C\C=C\c1ccccc1)NC(=O)c1ccccc1Cl	-7.32% (inactive)
Cc1nc2sc3c(c2c(=O)n1NC(=O)CCl)CCCC3	-3.09% (inactive)
Cc1ccc(Sc2cc(C(=O)c3ccccc3C(=O)O)ccc2[N+](=O)[O-])cc1	-10.7% (inactive)

Compound	inhibition
CCc1ccc(N(CC(=O)Nc2sc3c(c2C(=O)OC)CCCC3)S(C)(=O)=O)cc1	-5.39% (inactive)
O=C(/C=C/c1ccc(Cl)cc1)N1CCN(c2ccccc2[N+](=O)[O-])CC1	41.9% (active)
COc1cc(C)c(S(=O)(=O)N2CCOCC2)c(C)c1C	-9.43% (inactive)
CC(C)(C)c1ccc(CN2C(=O)c3ccccc3S2(=O)=O)cc1	5.21% (inactive)
CS(=O)(=O)N(Cc1ccccc1Cl)c1ccc(C(=O)NCc2cccnc2)cc1	-9.46% (inactive)
Cn1cccc1C(=O)N1CCc2ccccc2C1	-0.25% (inactive)
O=C(O)c1ccc([N+](=O)[O-])cc1Sc1ccsc1	5.83% (inactive)
CCC(C)N(C(=O)COC(=O)C1C(C(=O)OC)=C(C)NC(C)=C1C(=O)OC)C1CCS(=O)(=O)C1 (stereo unspecified)	-4.18% (inactive)
COc1cccc(NC(=O)NCc2ccc(F)cc2)c1	46.2% (active)
CCc1nc(N2CCN(C(C)=O)CC2)c2c3c(sc2n1)CCCC3	45.4% (active)
CC(=O)c1c(C)n(-c2ccc(C)cc2)c2ccc(O)cc12	-0.19% (inactive)
Cc1c(Cl)c([N+](=O)[O-])nn1CCCC(=O)Nc1cc(Cl)ccc1Cl	63.1% (active)
COc1ccc(NC(=O)C2CCC(CNc3c(N4CCCCC4)c(=O)c3=O)CC2)c(OC)c1 (stereo unspecified)	26.1% (inactive)
CN(C)c1cc(N)c2ccccc2n1 (tested in a mixture with another compound)	-6.07% (inactive)
CN(c1ccc(OCC(=O)NC2=NCCS2)cc1)S(=O)(=O)c1ccc(F)cc1	-9.32% (inactive)
CC(OC(=O)c1ccc(-n2cnnn2)cc1)C(=O)NCc1ccccc1 (stereo unspecified)	-0.42% (inactive)
CC(=O)C1(C)N(O)C(C)(C)C(c2cccs2)=[N+]1[O-] (stereo unspecified)	6.58% (inactive)
Fc1ccccc1N=C1Nc2cccc3cccc1c23	-6.86% (inactive)
CC(=O)N1CCN(C(=O)c2cc(-c3ccc(Cl)s3)nc3ccccc23)CC1	2% (inactive)
CCn1nnc(NC(=O)c2cc(Cl)c(OC)c(Cl)c2)n1	-1.88% (inactive)
O=C(c1cc(-c2cccc(O)c2)on1)N1CCc2ccccc2C1	35.8% (inactive)
CC(=O)c1c(N2CCOCC2)nc(=S)n(Cc2ccccc2)c1C	-2.2% (inactive)
O=C1c2ccccc2C(=O)N1CCCCCCN1C(=O)c2ccccc2C1=O	2.67% (inactive)
O=C(C1CC1)N1CCN=C1SCc1ccc(Cl)cc1	-5.2% (inactive)

Compound	inhibition
O=C(CSc1ncnc2c1oc1ccccc12)NC1CCCC1	-1.46% (inactive)
COC(=O)CN(c1nc(C)c(Cl)c(OC)n1)S(=O)(=O)c1ccc(C)cc1	11.3% (inactive)
CCn1c(SCC(=O)N/N=C/C=C/c2ccccc2[N+](=O)[O-])nnc1-c1ccccc1	1.16% (inactive)
O=C(COC(=O)Cn1[nH]c(=O)c2ccccc2c1=O)Nc1c(Cl)cccc1C(F)(F)F	1.19% (inactive)
O=C(N[C@@H](Cc1c[nH]c2ccccc12)C(=O)O)OCC1c2ccccc2-c2ccccc21	61.3% (active)
COC(=O)Cc1ccc(NC(=S)NCc2ccccc2)cc1	8.5% (inactive)
O=S(=O)(c1ccc(F)cc1)N1CCN(C(=S)NCc2ccco2)CC1	0.75% (inactive)
COc1ccc(Br)cc1C(=O)NC(=S)Nc1cc(-c2nc3ccccc3[nH]2)ccc1C	65% (active)
CC1CC(C)CN(C/C=C/c2ccccc2[N+](=O)[O-])C1 (stereo unspecified)	11.3% (inactive)
O=C(c1cn2ccccc2n1)N1CCc2c([nH]c3ccccc23)C1c1ccccn1 (stereo unspecified)	-13.7% (inactive)
CC(C)CCNC(=O)C1CCCN(S(=O)(=O)c2ccc(F)cc2)C1 (stereo unspecified)	0.97% (inactive)
COC(=O)N/N=C/c1c[n+]([O-])c2ccccc2[n+]1[O-]	-2.96% (inactive)
N#Cc1c(-c2ccccc2)nc(SCc2cccc(C(F)(F)F)c2)[nH]c1=O	34.9% (inactive)
CCN(C[C@H]1N[C@@](CC)(C(=O)OC)[C@H]2C(=O)N(Cc3ccccc3)C(=O)[C@@H]12)S(=O)(=O)c1ccc(C(F)(F)F)cc1	1.74% (inactive)
Cc1cccc(CC(=O)Nc2c3c(nn2-c2cccc(Cl)c2)CS(=O)C3)c1 (stereo unspecified)	-6.51% (inactive)
CSc1ccccc1C(=O)NCc1ccccc1	5.57% (inactive)
Cn1c(SCc2c(F)cccc2Cl)nnc1-c1cnccn1	-6.8% (inactive)
CCS(=O)(=O)C1=NSC2=NC(=O)/C(=C\c3ccc(OS(=O)(=O)c4ccccc4)cc3)C(=N)N21	43.1% (active)
ClC1(Cl)CC1CSc1ncn[nH]1 (stereo unspecified)	-3.17% (inactive)
CCOc1ccc(NC(=O)CSc2nc3c(c(=O)n2-c2ccccc2OC)SCC3)cc1	-6.73% (inactive)
O=C(Nc1ccccc1Cc1ccccc1)c1ccc2c(c1)SC1=NS(=O)(=O)CCN12	-8.36% (inactive)
NC(=O)Cc1ccc2c(c1)[nH]c1ccccc12	47.3% (active)
CCc1ccc2c(c1)C1(NN=C(c3ccccc3)S1)C(=O)N2 (stereo unspecified)	12.8% (inactive)
O=C(CN1CCOCC1)Nc1c(-c2ccccc2)c2cc(Br)ccc2[nH]c1=O	3.52% (inactive)
